Hits are enriched below; roughly 8.3% of the tested compounds scored in any of these assays.
LASV entry inh: inhibitors of Lassa virus binding or cell entry. Potency, µM (highest dose often 37.9 µM), for inactives: at the highest dose activity change, negative = inhibition, actives largely listed as inhibitors. hit rate 1.2% among 300,000. Lassa virus pseudotype entry inhibition, cell reporter. AID 540256; calls by dose curve; tested in HEK293 cells; note: potency is the fitted concentration of half-maximal effect; nearly all actives have a fitted effect of over 50% in size
HCV inhibitor: HCV inhibition; Potency, µM (highest dose often 41.8 µM), inactives show at the highest dose activity change, negative = inhibition, actives largely listed as inhibitors; AID 651820; hit rate 3.4% among 340,000; Huh7.5.1 HCVcc-Cre infection, luciferase reporter, 44 h; note: potency is the fitted concentration of half-maximal effect
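Luciferase read-out (15 sec integration) after a 15 min room-temperature substrate step quantifies HCVcc-Cre infection. Cells, 1,000 per well, had compound added 4 h post-plating, then virus at ~0.5 moi, and were cultured 44 h.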
Giardia FBPA inh-1: inhibitors of Giardia lamblia fructose-1,6-bisphosphate aldolase; A8B2U2; purified Giardia FBPA; Potency, µM (titrated, usually from 59.6 µM), without a hit: at the top dose activity, negative = inhibition, actives largely listed as inhibitors; hit rate 0.71% among 290,000; AID 2451; note: potency is the fitted concentration of half-maximal effect; nearly all actives have a fitted effect of over 55% in size
Target sequence (A8B2U2 whole entry, looked up): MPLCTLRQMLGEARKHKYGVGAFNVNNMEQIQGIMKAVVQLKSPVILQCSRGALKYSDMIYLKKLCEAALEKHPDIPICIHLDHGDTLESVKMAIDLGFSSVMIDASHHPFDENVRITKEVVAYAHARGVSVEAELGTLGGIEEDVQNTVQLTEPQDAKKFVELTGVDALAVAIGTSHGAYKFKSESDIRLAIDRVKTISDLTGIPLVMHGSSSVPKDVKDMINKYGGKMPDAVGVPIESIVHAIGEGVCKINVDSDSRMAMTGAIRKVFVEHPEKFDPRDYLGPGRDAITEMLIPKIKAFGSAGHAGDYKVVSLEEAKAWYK
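40 nM FBPA preincubated 10 min at RT with compound (up to 57.5 uM final), then substrate plus GAPDH/TPI/NAD/arsenate coupling and diaphorase/resazurin added. Fluorescence read after 20 min at RT, 525/598 nm.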
FMDV inh: blocks foot and mouth disease virus. FMDV antiviral cell-based qHTS. Potency, µM (titrated, usually from 57.9 µM), without a hit: at the highest dose activity change, negative = inhibition, most hits filed as inhibitors. hit rate 1.2% among 410,000. AID 1159524; calls by dose curve; tested in HEK293T cells; note: read-out not given here; potency is the fitted concentration of half-maximal effect; nearly all actives have a fitted effect of over 45% in size
Marburg entry inh: inhibitors of Marburg virus binding or cell entry. Marburg virus pseudotyped entry inhibition, cell reporter. Potency, µM (titrated, usually from 37.8 µM), inactives show at the highest dose activity change, negative = inhibition, hits mostly inhibitors. hit rate 1.8% among 300,000. AID 540276; calls by dose curve; tested in HEK293 cells; note: potency is the fitted concentration of half-maximal effect
HCMV antiviral: human cytomegalovirus inhibition; HFF cells, HCMV-luciferase reporter, 72 h; hits give low values; activity change, negative = inhibition, % at 57.5 µM; hit rate 4.5% among 410,000; AID 1259415; in the data active = activity change below about -60%; inconclusive = no clear call, values can overlap the other calls; inactive = above about -39%
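Compounds were evaluated in HFFs infected with an HCMV luciferase reporter virus (MOI 1 PFU/cell). Luciferase in lysates collected 72 h post infection served as the replication measure.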
Giardia growth: inhibitors of Giardia lamblia growth; Giardia lamblia trophozoite growth inhibition; shares compounds with Giardia FBPA inh-1; Potency, µM (top dose mostly 57.5 µM), for the others: at the top dose activity change, negative = inhibition, most hits filed as inhibitors; hit rate 5% among 1,500;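 note: potency is the fitted concentration of half-maximal effect; trophozoites exposed to compound for 48 h at 37 °C; nearly all actives have a fitted effect of over 70% in size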
Mammalian tox: toxic to mammalian cells in Giardia aldolase counter-screen; shares compounds with Giardia FBPA inh-1; mammalian cell viability counter-screen, qHTS; Potency, µM (doses to about 57.5 µM), for inactives: at the top dose viability change, negative = toxicity, hits mostly inhibitors; hit rate 4% among 1,500; AID 2786;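 note: Chinese hamster ovary cells used as mammalian cytotoxicity surrogate; viability measured as cellular ATP by luminescence; potency is the fitted concentration of half-maximal effect; compound exposure lasted 48 h before reading; nearly all actives have a fitted effect of over 60% in size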
Giardia FBPA inh-2: confirmation of Giardia fructose-bisphosphate aldolase inhibitors | hit rate 5% among 1,500 | shares compounds with Giardia FBPA inh-1 | purified Giardia aldolase enzyme activity, qHTS | Potency, µM (highest dose often 57.5 µM), for inactives: at the top dose activity change, negative = inhibition, hits mostly inhibitors | AID 2787; note: potency is the fitted concentration of half-maximal effect; nearly all actives have a fitted effect of over 45% in size
Rabbit aldolase: selectivity test for Giardia aldolase inhibitors: rabbit aldolase | shares compounds with Giardia FBPA inh-1 | AID 2794 | Potency, µM (doses to about 57.5 µM), without a hit: at the top dose activity, negative = inhibition, actives largely listed as inhibitors | hit rate 4% among 1,500 | Rabbit muscle FBPA enzyme inhibition, selectivity counter-screen; note: potency is the fitted concentration of half-maximal effect; nearly all actives have a fitted effect of over 60% in size
Target sequence (P00883 whole entry, looked up): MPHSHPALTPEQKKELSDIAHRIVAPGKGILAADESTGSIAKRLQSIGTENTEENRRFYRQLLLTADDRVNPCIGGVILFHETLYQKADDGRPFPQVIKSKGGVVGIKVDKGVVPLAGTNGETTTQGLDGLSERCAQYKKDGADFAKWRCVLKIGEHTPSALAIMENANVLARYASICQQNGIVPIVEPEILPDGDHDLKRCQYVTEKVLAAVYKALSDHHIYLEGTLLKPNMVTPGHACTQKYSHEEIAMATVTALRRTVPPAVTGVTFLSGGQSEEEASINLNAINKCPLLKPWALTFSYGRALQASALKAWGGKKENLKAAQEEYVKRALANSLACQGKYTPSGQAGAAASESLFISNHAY
GAPDH counter: counter-screen for Giardia aldolase inhibitors: GAPDH coupling enzyme; shares compounds with Giardia FBPA inh-1; GAPDH coupling enzyme counterscreen, biochemical, qHTS; Potency, µM (doses to about 57.5 µM), for the others: top-dose activity change, negative = inhibition, actives largely listed as inhibitors; hit rate 6% among 1,500; AID 2795; note: potency is the fitted concentration of half-maximal effect; nearly all actives have a fitted effect of over 55% in size
An asterisk follows results filed as active; ! = not active in a repeat; [ ] = dose if it differs, or a comment. Unless noted, calls come from the whole dose curve; as a rule, active = well fitted curve in the direction sought with a large enough effect; inconclusive = small, poorly fitted or top-dose-only effect, or another doubt; inactive = no such curve, though single readings can be large; an effect the other way counts as inactive or inconclusive. % is set by controls: 0 for no effect and ±100 for the full control effect.

O=C1ON=C(c2ccccc2)/C1=C/c1ccc(O)c(O)c1 was read as HCV inhibitor -7%, Giardia FBPA inh-1 4µM*, FMDV inh inconclusive, HCMV antiviral 82, Giardia growth inconclusive, Mammalian tox -14%, Giardia FBPA inh-2 -25%, Rabbit aldolase -19% and GAPDH counter 2%.
`N#CC1(c2ccc(NC(=O)c3ccccc3)cc2)CCCC1` gave Giardia FBPA inh-1 -15%.
COc1ccc(-c2nn(C)c3sc(C(=O)N4CCN(c5cccc(C)c5C)CC4)cc23)cc1OC was read as LASV entry inh 10%[46.1 µM], FMDV inh 0%, Marburg entry inh 10%[46.1 µM] and HCMV antiviral 9.
COc1ccc(-c2cc(=O)oc3cc(OCC(C)=O)ccc23)cc1 was read as LASV entry inh inconclusive, HCV inhibitor inconclusive, Giardia FBPA inh-1 -1%, FMDV inh -18%, Marburg entry inh inconclusive and HCMV antiviral 14.
Screening O=C(NNC(=O)c1ccc(Cl)cc1Cl)c1cnccn1 returned HCV inhibitor -11%, Giardia FBPA inh-1 20µM*, FMDV inh 29%, HCMV antiviral 12, Giardia growth 8.9µM*, Mammalian tox -8%, Giardia FBPA inh-2 -5%, Rabbit aldolase 5% and GAPDH counter -1%.
Cc1cc(C=O)c(C)n1-c1ccc(N2CCCCC2)c([N+](=O)[O-])c1 was read as LASV entry inh inconclusive, HCV inhibitor inconclusive, Giardia FBPA inh-1 -24%, FMDV inh inconclusive, Marburg entry inh inconclusive and HCMV antiviral -25.
Cc1c(Cl)cccc1NC(=S)NCCc1ccc(F)cc1 was read as LASV entry inh -18%, HCV inhibitor 10%, Giardia FBPA inh-1 7%, FMDV inh 21%, Marburg entry inh 7% and HCMV antiviral inconclusive.
`COc1ccc2[nH]c(C(=O)N(C)Cc3ccccc3)c(C)c2c1` gave HCV inhibitor 1%, Giardia FBPA inh-1 -5%, FMDV inh 40% and HCMV antiviral 1.
For NC(=O)c1c(NC(=O)Cc2ccccc2)sc2c1CCN(Cc1ccccc1)C2 the results were HCV inhibitor -26%, Giardia FBPA inh-1 13µM*, FMDV inh inconclusive, HCMV antiviral -32, Giardia growth inconclusive, Mammalian tox -9%, Giardia FBPA inh-2 -3%, Rabbit aldolase 1% and GAPDH counter -24%.
For COCc1cc(=O)[nH]c(-c2csc(C)n2)n1 the results were LASV entry inh 2%, HCV inhibitor 22%, Giardia FBPA inh-1 4.5µM*, FMDV inh -3%, Marburg entry inh 1%, HCMV antiviral -21, Giardia growth 6%[38.3 µM], Mammalian tox -5%, Giardia FBPA inh-2 3%, Rabbit aldolase 15% and GAPDH counter 2%.
For NC(=O)c1nsc(C(=O)N(c2ccccc2F)C(C(=O)NCc2ccccc2)c2ccc(O)cc2)c1N (centres undefined) the results were HCV inhibitor inconclusive, Giardia FBPA inh-1 3%, FMDV inh inconclusive, Marburg entry inh -22%[46.1 µM] and HCMV antiviral -8.
For CC1(C(=O)NC(=S)N(CCC#N)Cc2cccnc2)CC1(Cl)Cl (centres undefined) the results were Giardia FBPA inh-1 18µM*, Giardia growth -2%[10.4 µM], Mammalian tox 5%, Giardia FBPA inh-2 7%, Rabbit aldolase 7% and GAPDH counter 11%.
For COC(=O)c1c(NC(=O)Cc2ccccc2)sc2c1CCN(C(C)C)C2 the results were HCV inhibitor inconclusive, Giardia FBPA inh-1 11µM*, FMDV inh 0%, HCMV antiviral -28, Giardia growth 17%, Mammalian tox -3%, Giardia FBPA inh-2 2%, Rabbit aldolase 5% and GAPDH counter 9%.
Cn1ncc(C(N)=O)c1NC(=S)NC(=O)c1ccc(Br)o1 was read as HCV inhibitor 22%, Giardia FBPA inh-1 16µM*, FMDV inh 3%, HCMV antiviral 10, Giardia growth -7%[10.4 µM], Mammalian tox -9%, Giardia FBPA inh-2 1%, Rabbit aldolase 5% and GAPDH counter 8%.
C#CCCCO/N=C1\C[C@@H](O)[C@@H](O)[C@@H]2[C@@H]3C(=O)N(Cc4ccc5c(c4)OCO5)C(=O)[C@@H]3CC[C@@H]12 was read as Marburg entry inh -7%[14.2 µM].
Screening COCCNC(=O)CNC(c1ccccc1)c1ccccc1 returned Giardia FBPA inh-1 20µM*, Giardia growth 11%, Mammalian tox -9%, Giardia FBPA inh-2 1%, Rabbit aldolase 4% and GAPDH counter 7%.
Screening Cc1c(N=C2C=C(Br)C(=O)C(Br)=C2)c(=O)n(-c2ccccc2)n1C returned LASV entry inh -9%, HCV inhibitor -8%, Giardia FBPA inh-1 14µM*, FMDV inh 2%, Marburg entry inh 2%[46.1 µM], HCMV antiviral -31, Giardia growth -12%[10.4 µM], Mammalian tox 0%, Giardia FBPA inh-2 inconclusive, Rabbit aldolase -27% and GAPDH counter inconclusive.
`CCOc1ccccc1NC(=O)Cn1c(=O)n(-c2ccc(C)c(C)c2)c(=O)c2c(C)c(C(=O)N(C)C)sc21` gave LASV entry inh 7%[46.1 µM], FMDV inh -19% and HCMV antiviral -3.
CC(C(=O)Nc1cccc([N+](=O)[O-])c1)[n+]1ccccc1 (centres undefined) was read as HCV inhibitor 21%, Giardia FBPA inh-1 16µM*, FMDV inh -1%, HCMV antiviral 33, Giardia growth inconclusive, Mammalian tox 8%, Giardia FBPA inh-2 5%, Rabbit aldolase 0% and GAPDH counter 17%.
Screening CCCCc1ccc(NC(=O)CSc2nc(=O)n(CCN(CC)CC)c3c2CCC3)cc1 returned LASV entry inh inconclusive, HCV inhibitor inconclusive, FMDV inh -25%, Marburg entry inh inconclusive and HCMV antiviral 9.

High-throughput results as filed in PubChem.
